Assay outcomes (PubChem BioAssay)
Hits are enriched below; roughly 3.1% of the tested compounds scored in any of these assays.
S16 F2sN tox – S16 Schwann cell cytotoxicity. AID 1508642. 43,000 tested, 0.48% active. S16 Pmp22-F2sN Schwann cells viability, CellTiter-Glo, 24 h. Potency, µM (series often up to 57.5 µM), hits mostly cytotoxic; further: nearly all actives have a fitted effect of over 65% in size
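Used to flag compounds lowering reporter output through toxicity, this quantitative HTS measures ATP-based CellTiter-Glo luminescence in S16 Pmp22-F2sN Schwann cells after 24 h compound exposure at 37C.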
p53null 39C tox – p53 null cell cytotoxicity, nonpermissive temperature | H1299 p53-null (neo) cells, 39C, ATPlite viability, 24 h | AID 904 | 55,000 tested, 0.97% active | Potency, µM (series often up to 46.1 µM), hits mostly cytotoxic; further: nearly all actives have a fitted effect of over 50% in size
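ATP-luminescence viability readout (ATPlite, 20 min RT) after 24 hr compound treatment at 39C of H1299-neo or H1299-p53A138V cells; titration up to 46 uM; normalized to DMSO and 100 uM tamoxifen; Hill-fit AC50.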
PMP22 txn prim – modulators of PMP22 gene transcription in S16 Schwann cells; S16 Pmp22-F2sN Schwann cells, FLuc/NLuc coincidence luminescence, 24 h; Potency, µM (top dose mostly 57.5 µM), hits mostly inhibitors; 43,000 tested, 2% active; AID 1508649; active means clear falling dose curves in both reporters; inconclusive means both reporters move, but less clearly or upward; inactive means either reporter flat; the % is the NLuc reporter signal
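Transcriptional readout in edited S16(c9) cells: two luciferases reported from the Pmp22 locus, measured in turn after 24 h compound incubation.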
mTORC1 inh – inhibitors of mTORC1 signaling in Tsc2-/- p53-/- MEF cells; Tsc2-/- p53-/- MEF, phospho-rpS6 immunofluorescence/PI, 24 h; Potency, µM (doses to about 38.3 µM), actives largely listed as inhibitors; 44,000 tested, 0.78% active; AID 493208; further: nearly all actives have a fitted effect of over 50% in size
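Cell-based qHTS: Tsc2-/- p53-/- MEF, 24 h cpd, 37 °C; fix/perm, anti-phospho-S6 Alexa-488 + PI; Acumen 488 nm scan; pS6/PI ratio, % positive cells; rapamycin 7.5 nM = inhibition ref; PI count = viability.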
SKOV3 invasion – inhibitors of ovarian cancer cell adhesion and invasion in omental model. SKOV3ip1-GFP adhesion/invasion on 3D omental model, fluorescence. Potency, µM (titrated, usually from 45.8 µM), most hits filed as inhibitors. 46,000 tested, 0.1% active. AID 1963576; further: nearly all actives have a fitted effect of over 65% in size
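A 3D layer of primary human omental fibroblasts, mesothelial cells, fibronectin and collagen I, grown 48 hr, received SKOV3ip1-GFP cells in serum-free medium plus compounds at 0.36-46 umol/L. After 2 hr RT and 16 hr 37 C, fixed adherent GFP cells were counted; normalized to DMSO and tomatine.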
p53null 32C tox – p53 null cell cytotoxicity, permissive temperature; H1299-neo p53 null cells, ATP luminescence, 24 h, 32C; 55,000 tested, 0.62% active; Potency, µM (highest dose often 46.1 µM), hits mostly cytotoxic; further: nearly all actives have a fitted effect of over 55% in size
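H1299-neo, 600 cells/well; overnight 37C; cpd up to 46 uM, 24 h at 32C; ATPlite luminescence after 20 min RT; normalized to DMSO (0%) and tamoxifen 100 uM (100% kill); Hill-fit AC50.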
NLuc sat counter – counter-screen for PMP22 expression modulators: NanoLuc inhibition, saturating substrate; Potency, µM (top dose mostly 57.5 µM), usual class: inhibitors; shares compounds with PMP22 txn prim; 690 tested, 4% active; Secreted NLuc enzyme (filtered S16 cell medium), Nano-Glo luminescence
NLuc Km counter – counter-screen for PMP22 expression modulators: NanoLuc inhibition at Km. shares compounds with PMP22 txn prim. secreted NLuc enzyme, coelenterazine luminescence, Km conditions. Potency, µM (top dose mostly 57.5 µM), actives largely listed as inhibitors. 690 tested, 5% active. AID 1508639
FLuc ctr PMP22 – firefly luciferase enzyme inhibition artifact for PMP22 screen. Potency, µM (doses to about 57.5 µM), usual class: inhibitors. 690 tested, under 10 active. AID 1508640. shares compounds with PMP22 txn prim. purified P. pyralis FLuc, luminescence, 10 min
Target sequence (P08659 whole entry, looked up): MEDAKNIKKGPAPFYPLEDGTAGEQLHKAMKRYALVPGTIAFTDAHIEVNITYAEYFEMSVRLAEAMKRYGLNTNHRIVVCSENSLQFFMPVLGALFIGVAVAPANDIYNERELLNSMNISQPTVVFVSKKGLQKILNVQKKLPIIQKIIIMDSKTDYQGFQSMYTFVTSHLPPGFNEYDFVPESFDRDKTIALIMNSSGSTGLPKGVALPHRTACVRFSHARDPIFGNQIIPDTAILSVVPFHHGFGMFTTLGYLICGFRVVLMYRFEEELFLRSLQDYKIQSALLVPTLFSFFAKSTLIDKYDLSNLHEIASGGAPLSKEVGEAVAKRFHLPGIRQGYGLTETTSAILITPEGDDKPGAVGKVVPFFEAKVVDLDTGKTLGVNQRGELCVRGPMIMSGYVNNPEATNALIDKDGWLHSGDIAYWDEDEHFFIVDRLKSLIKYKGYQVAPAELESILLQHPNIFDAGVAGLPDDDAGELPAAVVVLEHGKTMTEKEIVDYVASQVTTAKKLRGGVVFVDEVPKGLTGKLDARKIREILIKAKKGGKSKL
S16 viab conf – confirmation of cytotoxicity in S16 Pmp22-F2sN Schwann cells (luciferase reporters placed in the Pmp22 gene); shares compounds with PMP22 txn prim; Potency, µM (titrated, usually from 57.5 µM), usual class: cytotoxic; 690 tested, 7% active; S16 Schwann cells viability, CellTiter-Glo ATP luminescence, 24 h; AID 1508641
PMP22 txn conf – confirmation of modulators of PMP22 gene transcription in S16 cells; 690 tested, 22% active; S16 Schwann cells Pmp22-F2sN, dual luciferase, 24 h; Potency, µM (doses to about 57.5 µM), usual class: inhibitors; shares compounds with PMP22 txn prim; active means clear falling dose curves in both reporters; inconclusive means both reporters move, but less clearly or upward; inactive means either reporter flat; the % is the FLuc reporter signal
PMP22 HiBiT cnf – confirmation of modulators of rat PMP22 protein expression | Potency, µM (doses to about 27.9 µM), usual class: inhibitors | S16 Schwann cells Pmp22-HiBiT, luminescence, 48 h | AID 1508647 | 95 tested, under 10 active | shares compounds with PMP22 txn prim
Target sequence (P25094 whole entry, looked up): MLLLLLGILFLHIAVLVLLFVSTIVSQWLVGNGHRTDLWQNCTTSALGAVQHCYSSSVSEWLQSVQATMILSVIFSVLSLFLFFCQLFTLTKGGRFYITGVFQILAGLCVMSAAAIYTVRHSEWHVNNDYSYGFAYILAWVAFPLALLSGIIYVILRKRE
Hits are given with their value; – = inactive; ? = inconclusive; · = no result given. Unless noted, the call rests on the fitted dose curve; in most records, active means well fitted curve in the direction sought with a large enough effect; inconclusive means small, poorly fitted or top-dose-only effect, or another doubt; inactive means no such curve, though single readings can be large; an effect the other way counts as inactive or inconclusive.

SMILES | S16 F2sN tox | p53null 39C tox | PMP22 txn prim | mTORC1 inh | SKOV3 invasion | p53null 32C tox | NLuc sat counter | NLuc Km counter | FLuc ctr PMP22 | S16 viab conf | PMP22 txn conf | others
CCc1ccc2oc(-c3cccc(NC(=O)c4cc5ccccc5o4)c3)nc2c1 | – | – | – | ? | – | – | · | · | · | · | ·
CCOc1ccc(NC(=O)NCCN2CCN(c3cc(Cl)ccc3C)CC2)cc1 | – | – | ? | – | – | – | · | · | · | · | ·
Cc1cc(C)c(NS(=O)(=O)c2ccc(-c3coc(C)n3)cc2)c(C)c1 | – | – | – | – | – | – | · | · | · | · | ·
Cc1cc(-c2ccc(CC(=O)Nc3ccc(-c4cccnc4)cc3)cc2)ccn1 | · | · | · | · | – | · | · | · | · | · | ·
CCOc1cc2c(c(F)c1OCC)C(=N)N(CC(=O)c1cc(N3CCOCC3)c(OC)c(C(C)(C)C)c1)C2 | · | · | · | · | – | · | · | · | · | · | ·
Cc1ccc(CNC(=O)c2ccc(Cn3c(=O)c4ccccc4n(CC(=O)Nc4ccc(C)cc4C)c3=O)cc2)cc1 | – | ? | 14.1µM | – | – | – | – | – | – | ? | ?
CCOc1ccc(Nc2nc3c(S(=O)(=O)c4ccc(CC)cc4)nnn3c3ccc(Cl)cc23)cc1 | – | – | 7.94µM | – | – | – | – | – | – | – | ?
O=C(NCCCN1CCCCC1)c1ccc2c(c1)sc1nc(-c3ccc(F)cc3)cn12 | ? | – | ? | – | ? | – | · | · | · | · | ·
CCOc1cc(C2CC(=O)Nc3cc4c(cc32)OCCO4)ccc1O (stereo unspecified) | ? | – | – | – | – | – | · | · | · | · | ·
CCC(C)NC(=O)c1cn(CC)c2ccc(S(=O)(=O)N3CCc4ccccc4C3)cc2c1=O (stereo unspecified) | – | – | 17µM | – | – | – | – | – | – | – | –
Cc1nc(N)sc1-c1ccnc(Nc2ccc(N3CCOCC3)cc2)n1 | · | · | · | · | – | · | · | · | · | · | ·
COCCOc1ccc2c(c1)ncn2-c1ccc2cccc(N3CCC(N)CC3)c2n1 | · | · | · | · | – | · | · | · | · | · | ·
CCc1ccc(Nc2nc3c(S(=O)(=O)c4ccc(C)cc4)nnn3c3ccsc23)cc1 | – | – | 5.77µM | – | – | – | – | ? | – | ? | –
COc1ccc(NC(=O)Cn2cnc3ccc(S(=O)(=O)N4CCC(C)CC4)cc3c2=O)c(OC)c1 | – | · | – | – | – | · | · | · | · | · | ·
COc1ccc(C2=C(C)C(=NCCCN3CCN(c4cc(C)ccc4C)CC3)NS2(=O)=O)cc1 | – | – | 15.2µM | – | – | – | – | – | – | – | ?
CN[C@@H](C)C(=O)N[C@H]1CN(C(=O)CC(C)C)CC[C@H]2CC[C@@H](C(=O)NC(c3ccccc3)c3ccccc3)N2C1=O | · | · | · | · | – | · | · | · | · | · | ·
CC(=Cc1ccccc1)C=C1SC(=S)N(CC(=O)O)C1=O | · | · | · | · | – | · | · | · | · | · | ·
COc1ccc(Cl)cc1NC(=O)CCS(=O)(=O)c1nc(-c2cccs2)cc(C(F)(F)F)n1 | ? | ? | 10µM | – | ? | – | ? | ? | – | ? | 8.85µM
CCc1ccc(N2C(=O)CSC23C(=O)N(Cc2cccc(OC)c2)c2ccccc23)cc1 (stereo unspecified) | ? | – | 12.6µM | – | – | – | – | – | – | – | –
O=C(c1c2c(nc3ccccc13)C(=O)N(C1CCCCC1)C2)N1CCN(c2ccc(F)cc2)CC1 | – | – | 10µM | – | – | – | – | – | – | – | –
CCC(=O)N[C@H]1CC[C@H](C(=O)N(C)c2ccc(-c3nc4ccccc4o3)cc2)C1 | · | · | · | · | – | · | · | · | · | · | ·
CCCC1OC2C[C@@H]3[C@H]4CCC5=CC(=O)C=C[C@]5(C)[C@H]4C(O)C[C@]3(C)[C@]2(C(=O)CO)O1 (stereo partly specified) | · | · | · | · | – | · | · | · | · | · | ·
Clc1ccc(C(Cn2ccnc2)OCc2ccc(Sc3ccccc3)cc2)c(Cl)c1 (stereo unspecified) | · | · | · | · | – | · | · | · | · | · | ·
Cc1ccc(-c2nc3c(c(SCC(=O)N(C)c4ccccc4)n2)Cc2c(CO)cnc(C)c2O3)cc1 | ? | – | ? | – | – | – | · | · | · | · | ·
CCc1ccc(-c2cc(C)no2)cc1S(=O)(=O)NCc1ccc(OC)cc1 | – | ? | 6µM | ? | – | – | ? | ? | – | – | ?
SMILES | S16 F2sN tox | p53null 39C tox | PMP22 txn prim | mTORC1 inh | SKOV3 invasion | p53null 32C tox | NLuc sat counter | NLuc Km counter | FLuc ctr PMP22 | S16 viab conf | PMP22 txn conf | others
COc1cccc(-c2ccc(NC(=O)C3=C(C(=O)O)CCC3)c(F)c2)c1 | · | · | · | · | – | · | · | · | · | · | ·
COc1ccccc1Cn1cc(C(=O)c2ccc(Cl)cc2)c(=O)c2cc3c(cc21)OCCO3 | – | – | ? | – | – | – | · | · | · | · | ·
CC(=O)[C@]1(O)Cc2c(O)c3c(c(O)c2[C@@H](O[C@H]2C[C@H](N)[C@@H](O)[C@H](C)O2)C1)C(=O)c1ccccc1C3=O | · | · | · | · | – | · | · | · | · | · | ·
Cc1ccc(C)c(CSc2ccc3nnc(CCNS(=O)(=O)c4ccccc4)n3n2)c1 | – | – | – | – | – | – | · | · | · | · | ·
Cc1cccc(NC(=O)Cn2c(=O)oc3cc(S(=O)(=O)NCc4ccccc4)ccc32)c1 | – | – | 10.6µM | – | – | ? | – | – | – | – | –
CCn1c(CN2CCCCC2)nc2cc(NC(=O)COc3ccccc3C(C)(C)C)ccc21 | – | – | 14µM | – | – | – | – | – | – | – | ?
CSc1nc2sc3c(c2c(=O)n1-c1ccc(C)cc1)CCCC3 | – | – | 14µM | – | – | – | 4.8µM | ? | – | – | ?
Cc1cccc2c1-c1sc(C(=O)N(C)c3cccc(C(F)(F)F)c3)cc1CO2 | – | – | – | – | – | – | · | · | · | · | ·
